From PubChem
A selection: hits, their analogues and other compounds. The true share with any hit is near 1.2%.
rat GALR2 agon: activates the rat galanin receptor 2 | cell-based GALR2 agonist screen | activation, % at 10 µM | O08726 | 16,000 compounds, 0.5% hits; in the data active = activation above about 15%
TLR4 MyD88 blk: blocks binding of human TLR4 to MyD88. Cell-based TLR4-MyD88 binding inhibition assay. 16,000 compounds, 0.06% hits. O00206. inhibition, % at 10 µM; in the data active = inhibition above about 45%
OPRK1 antag MB: antagonists of human kappa opioid receptor OPRK1, Maybridge library. OPRK1 cells, antagonist mode, fluorescence readout. inhibition, % at 9 µM. 16,000 compounds, 0.4% hits; in the data active = inhibition above about 50%
Target sequence (P41145 whole entry, looked up): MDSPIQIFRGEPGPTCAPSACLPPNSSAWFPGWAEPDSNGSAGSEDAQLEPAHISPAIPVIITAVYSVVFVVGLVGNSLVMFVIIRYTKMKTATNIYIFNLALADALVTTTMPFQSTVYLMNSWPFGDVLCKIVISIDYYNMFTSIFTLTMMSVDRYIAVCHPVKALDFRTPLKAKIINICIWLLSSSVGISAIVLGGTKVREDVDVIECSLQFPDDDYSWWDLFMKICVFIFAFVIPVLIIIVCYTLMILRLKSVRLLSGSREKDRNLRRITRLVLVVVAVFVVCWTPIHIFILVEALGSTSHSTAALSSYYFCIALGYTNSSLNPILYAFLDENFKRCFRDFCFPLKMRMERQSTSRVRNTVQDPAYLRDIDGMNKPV
PME-1 Maybridge: PME-1 (human) inhibition, Maybridge primary screen | Q9Y570 | inhibition, % at 9 µM | recombinant PME-1, FP-Rh probe fluorescence polarization | 16,000 compounds, 0.5% hits; in the data active = inhibition above about 30%
Numbers stand for hits; n = inactive; x = no result given.

SMILES	rat GALR2 agon	TLR4 MyD88 blk	OPRK1 antag MB	PME-1 Maybridge
Cc1cc(/C=C(\C#N)S(C)(=O)=O)c(C)n1-c1ccc(C(F)(F)F)cc1	n	n	n	n
Clc1ccc(NCc2cccnc2)c(Cl)c1	n	n	n	n
COc1ccc([N+](=O)[O-])c(S(=O)(=O)c2ccc(Cl)cc2)n1	n	n	81.6	n
CC(=O)OC[C@H]1O[C@@H](n2cnc3c(=O)[nH]c(N)nc32)[C@H](OC(C)=O)[C@@H]1OC(C)=O	n	n	n	n
CC(=O)Oc1ccc2ccccc2c1-c1c(OC(C)=O)ccc2ccccc12	n	n	n	n
CSc1nc(N)n2nc(-c3cccs3)cc2n1	n	n	n	n
O=C(CSc1nnc(-c2ccco2)n1-c1ccc2c(c1)OCCO2)c1ccccc1	n	n	n	n
COc1ccc(OS(=O)(=O)c2sc(Br)cc2Br)cc1	n	n	52.5	n
CN1CCN(c2sc(S(N)(=O)=O)cc2[N+](=O)[O-])CC1	n	n	n	n
O=[N+]([O-])c1c(Sc2ccc(Cl)cc2)ccc2nsnc12	n	n	69.1	n
NC(=O)c1sc(-c2ccc(Cl)cc2)cc1NC(=O)C(Cl)Cl	n	n	n	n
O=C(CSc1nccc(-c2cccs2)n1)c1cc(-c2ccccc2)no1	n	n	n	n
O=C1c2ccc(Cl)c3c(N4CCSCC4)ccc(c23)C(=O)N1c1ccccc1	n	n	57.8	n
NC1=NNC(=O)/C1=C\c1cc([N+](=O)[O-])ccc1N1CCOCC1	24.9	n	n	n
CC(=O)c1ccc(Sc2cccc(C(F)(F)F)c2)c([N+](=O)[O-])c1	n	n	n	31.7
CCOC(=O)/C(C#N)=C/Nc1cccnc1Oc1ccc(C)c2c1CCC2	27.3	n	n	n
CCN(CCS(=O)(=O)c1ccc(Cl)cc1)S(=O)(=O)c1ccc(C)cc1	n	n	n	n
O=C(c1cnn(-c2ccc(Cl)cc2)c1C(F)(F)F)N1CCN(c2ncnc3ccsc23)CC1	n	n	80.5	n
COc1ccc(C(=O)N2CCC(c3ccccc3OC)CC2)cc1	n	n	n	n
Cc1onc(-c2ccccc2)c1CN1CCS(=O)(=O)CC1	n	n	n	n
CCOC(=O)c1cc(N2C(=O)c3ccccc3C2=O)ccc1N1CCCCC1	n	n	n	n
CS(=O)(=O)/C(C#N)=C\c1ccc(Cl)s1	n	n	57.3	n
COc1cc2ncnc(NNS(=O)(=O)c3cc(C)c(Cl)cc3C)c2cc1OC	n	n	n	31.9
O=C1Nc2ccccc2/C1=C\c1c[nH]c2ccccc12	n	n	n	34.5
COc1ccc(OC)c(NC(C)=O)c1	n	n	n	n
SMILES	rat GALR2 agon	TLR4 MyD88 blk	OPRK1 antag MB	PME-1 Maybridge
COc1ccc(/C=C(\C#N)C(=O)c2cc(C(C)(C)C)on2)cc1	21.4	n	n	n
O=C(Nc1ccc(Cl)cc1)Nc1ccccc1Oc1ccccc1	n	n	n	n
CSc1sc(C(=O)NC(=O)Nc2ccc(Cl)cc2)c2c1-c1nocc1CC2	n	n	68.1	n
NNC(=O)c1cnn(-c2ccc(Cl)cc2)c1C(F)(F)F	n	n	n	n
CS(=O)(=O)/C(C#N)=C/c1ccccc1OCc1c(Cl)cccc1Cl	18.2	n	n	n
CSc1ccc(C(F)(F)F)cc1NC=C(C#N)C#N	n	n	n	n
O=C(Nc1ccccc1N1CCOCC1)c1ccc(N2CCOCC2)nc1	n	n	n	n
CC(=O)Nc1cc([N+](=O)[O-])ccc1Sc1ccccc1N	n	n	n	n
O=c1ccc(-c2ccncc2)n[nH]1	23.2	n	n	n
CC(=O)c1cc([N+](=O)[O-])c(Sc2ccc(Cl)cc2)s1	n	n	n	n
N#C/C(=N\O)c1ccccc1Cl	n	n	n	n
COc1ccccc1NS(=O)(=O)c1ccc(Cl)s1	n	n	n	32.0
Cc1nn(C)c(Sc2ccc(C(F)(F)F)cn2)c1[N+](=O)[O-]	n	n	n	n
N#Cc1c(S/C=C(\O)c2cc3ccccc3o2)nc2c(c1C(F)(F)F)CCCC2	n	n	77.0	n
O=[N+]([O-])c1ccc(N2CCCCCC2)c([N+](=O)[O-])c1	n	n	n	n
Cc1onc(-c2ccccc2)c1CNS(=O)(=O)c1cnn(-c2ccccc2)c1C	n	n	106.3	n
Cc1noc(-c2ccccc2)c1NC(=O)Nc1cc(C2CC2)nn1C	n	n	n	n
O=C(c1ccc(-c2ccccc2)s1)N1CC=C(c2ccccc2)CC1	n	n	n	n
COc1cccc(/C=N/NC(=O)c2ccncc2)c1OC	n	n	n	n
CC(=O)c1sc2nc(-c3cccs3)cc(C(F)(F)F)c2c1N	n	n	88.6	n
Cn1cnc([N+](=O)[O-])c1Sc1ccc(C(F)(F)F)cn1	34.6	n	n	n
O=C(NCCNc1nccc(C(F)(F)F)n1)C1CC1	n	n	n	95.5
CCS(=O)(=O)CS(=O)(=O)CC	n	n	n	n
Cc1cc2c(N)cccc2nn1	n	n	n	105.6
Cn1nc(-c2ccccc2)cc1NC(=O)Nc1cccs1	n	n	n	31.7
SMILES	rat GALR2 agon	TLR4 MyD88 blk	OPRK1 antag MB	PME-1 Maybridge
O=C(CN1CCCCC1)NN1CC(=O)N(c2ccc(F)cc2)CC1=O	n	n	n	n
COc1ccccc1N1CCN(CCCCNS(=O)(=O)c2ccc(Cl)c(Cl)c2)CC1	n	n	n	n
O=C(O)c1ccccc1C(=O)c1ccc(Sc2ccccc2)c([N+](=O)[O-])c1	n	n	n	n
CCCCCC[n+]1ccccc1/C=C/c1ccc(N(C)C)cc1	n	63.6	71.5	n
O=C(Cc1csc2ccccc12)Nc1ccc(F)cc1	n	n	n	57.9
O=[N+]([O-])c1ccc(SCc2cccc(C(F)(F)F)c2)c([N+](=O)[O-])c1	n	n	n	n
O=[N+]([O-])c1ccc(-c2csc(COc3ccc4nonc4c3)n2)cc1	n	n	n	n
O=C(O)C1Cc2cc(O)ccc2CN1 (stereo not given)	n	n	n	n
CCOC(=O)c1cc(C(=O)OC)c(C)nc1N1CCC(NC2CCCCC2O)CC1 (stereo not given)	n	n	91.7	n
O=S(=O)(Cc1ccc(Cl)cc1)NCc1cccnc1	27.2	n	n	n
COc1ccc(C)c2c1CCC2	n	n	n	n
N#CCOc1nc(-c2ccccc2)cc(-c2ccco2)c1C#N	22.4	n	n	n
COc1ccc(/C=C(\C#N)S(=O)(=O)c2ccccc2Cl)s1	n	n	n	n
N#Cc1cccc(C#N)c1Oc1ccc(N)cc1	n	n	94.1	n
CC(C)(C)NS(=O)(=O)c1sc(Br)cc1Br	n	n	n	n
COc1cc2c(cc1OC)C(C)N(C(=O)c1sc(-c3cnccn3)nc1C)CC2 (stereo not given)	n	n	n	n
O=C(Nc1ccc([N+](=O)[O-])cc1)Nc1csc(-c2cccnc2)n1	n	n	51.8	n
Brc1ccc(-c2csc(Nc3ccncc3)n2)cc1	n	n	68.2	n
COc1ccccc1N1CCN(C(=O)C(C)N2CCCc3cc(C)ccc32)CC1 (stereo not given)	n	n	n	71.3
O=c1c(Nc2ccc(OC(F)(F)F)cc2)c(Nc2ccc(OC(F)(F)F)cc2)c1=O	n	n	n	30.2
NC(=O)c1cc2c(c([N+](=O)[O-])c1)-c1c(cc(C(N)=O)cc1[N+](=O)[O-])C2=O	n	n	n	37.8
CNC(=O)Cc1csc2ccc(Cl)cc12	n	n	n	n
CSc1sc(C(=O)NNC(=O)Nc2ccc(Cl)cc2)c2c1C1(CCC2)SCCS1	n	n	n	n
